Here are results for eleven substances from ChEMBL document CHEMBL1201862, “PubChem BioAssay data set” (2004).

Among all 55,000 sequences or so, about 3,800 (6.9%) were called active. Cut-off read from the data, not from the text of the source: active = GI50 up to about 1.1 µM and inactive = higher. These entries were drawn from the full list. Results with a measured potency or affinity are listed apart.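 Test compounds were applied to cells in 96-well plates for 48 hours at 5 doses. GI50: concentration for 50% inhibition of growth.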

This test concerns CAKI-1. As to the kind of experiment: NCI tumour cell line growth inhibition, 48 h.
Turning to “[Bis(aminomethyl)pentamethylenesilane]dichloropaltinum(II), CHEMBL2146202”, the GI50 worked out at 2.26 µM.
To “[Bis(aminomethyl)tetramethylenesilane]tetrachloropaltinum(IV), CHEMBL2146189” belongs 5.92 µM; to “[Bis(aminomethyl)diethylsilane]tetrachloroplatinum(IV), CHEMBL2146203”, 4.06 µM.
To “[Bis(aminomethyl)ethylmethylsilane]tetrachloroplatinum(IV), CHEMBL2146192” belongs 1.19 µM.
To CISPLATIN, CHEMBL11359 belongs 1.99 µM.
“[Bis(aminomethyl)dimethylsilane]tetrachloroplatinum(IV), CHEMBL2146190” registered a GI50 of 4.05 µM.
To “[Bis(aminomethyl)dimethylsilane]dichloroplatinum (II), CHEMBL2146201” belongs 12 µM; to “[Bis(aminomethyl)pentamethylenesilane]tetrachloropaltinum(IV), CHEMBL2146204”, 2.14 µM.
For the substance “mu-(1,7-nanodiamine-N,N')bis-(cis-aminedichloroplatimum (II)), CHEMBL2146215”, the GI50 is 50.6 µM.
To “[Bis(aminomethyl)tetramethylenesilane]dichloropaltinum(II), CHEMBL2146205” belongs 13.6 µM; to “cis-Bis[[(trimethylsilyl)methyl]amino]tetrachloroplatinum(IV), CHEMBL2146191”, 11.9 µM.
